Results on 8 compounds are retold here after PubChem BioAssay (Tox21).

“And” between values parts separate entries of the source, which are not always exact repeats. Identical values can stand only once. Results filed as inconclusive are left out. The source made the active and inactive calls. Unless noted, calls follow the shape of the dose curve; as a rule, active = well fitted curve in the direction sought with a large enough effect in the repeat runs; inconclusive = weak or mixed curves; inactive = no such curve, though single readings can be large; an effect the other way counts as inactive or inconclusive.

The nature of assay [1]: qHTS assay for small molecule agonists of the p53 signaling pathway (AID 651631; calls by dose curve; also: nearly all actives have a fitted effect of over 15% in size; also: potency is read from the fitted curve at half-maximal effect). In a few lines:
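Agonist mode screen using a stably integrated beta-lactamase gene under p53 response elements in HCT-116 cells. Compound exposure lasts 16 h at 37 °C; fluorescence intensity is measured following 2 h FRET substrate loading.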

The nature of assay [2]: qHTS assay for small molecules that induce genotoxicity in human embryonic kidney cells expressing luciferase-tagged ATAD5 (AID 651632). Also: nearly all actives have a fitted effect of over 15% in size. In a few lines: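 Increased luciferase signal from ATAD5-tagged reporter cells indicates DNA-damage-driven ATAD5 induction. HEK293T cells are treated for 16 hr at 37C before detection with Amplite.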
A short description of assay [3]: qHTS assay for small molecules that induce genotoxicity in human embryonic kidney cells expressing luciferase-tagged ATAD5 - cell viability (AID 651634; calls by dose curve; also: nearly all actives have a fitted effect of over 25% in size). In a few lines: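 Cytotoxicity counterscreen in HEK293T cells bearing an ATAD5-luciferase reporter: live-cell protease activity measured by CellTiter-Fluor fluorescence after 15.5 hr compound exposure.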
Assay [4] is described as follows: qHTS assay for small molecule disruptors of the mitochondrial membrane potential - cell viability (AID 720634; calls by dose curve;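 also: human HepG2 liver cancer cells; nearly all actives have a fitted effect of over 20% in size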). In a few lines: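 After overnight attachment at 37 C, HepG2 cells received compound or DMSO vehicle for 1 hr. Viability is then taken from ATP-driven luminescence following a 30 min room-temperature CellTiter-Glo step.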
A short description of assay [5]: qHTS assay for small molecule disruptors of the mitochondrial membrane potential (AID 720635). Also: potency is read from the fitted curve at half-maximal effect. In a few lines: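 HepG2 cells (2,000/well) attached overnight at 37C, then took compound for 1 hr at 37C, 5% CO2. Mito-MPS dye was added for 30 min; fluorescence was read at 490/535 nm (monomers) and 540/590 nm (aggregates).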
The nature of assay [6]: qHTS assay to test for compound auto fluorescence at 590 nm (red) in HepG2 cells (AID 720674). In a few lines: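 Rose Bengal sodium served as the red fluorophore standard. HepG2 monolayers (overnight attachment, MEM with 10% FBS) were exposed to test compounds for 1 hr at 37 C and read at Ex 540/Em 590 nm.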
Assay [7] is described as follows: qHTS assay to test for compound auto fluorescence at 535 nm (green) in HepG2 cells (AID 720675).
Assay [8] in a line: qHTS assay to test for compound auto fluorescence at 460 nm (blue) in HEK293 cells (AID 720678). In a few lines:
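Intrinsic compound fluorescence is recorded in live HEK293 cultures after overnight incubation at 37C, 5% CO2, using excitation 405 nm and emission 460 nm. Values are referenced to triamterene.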

A short description of assay [9]: qHTS assay to test for compound auto fluorescence at 590 nm (red) in HEK293 cells (AID 720679). In a few lines: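 Red autofluorescence, HEK293 cells: 2,000 cells/well; attach 4-5 hr 37C; add 23 nL cpd or DMSO; incubate o/n 37C 5% CO2; read Ex540/Em590; Rose Bengal sodium reference.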
Assay [10] can be described thus: qHTS assay to test for compound auto fluorescence at 535 nm (green) in HEK293 cells (AID 720680).
The nature of assay [11]: qHTS assay to test for compound auto fluorescence at 460 nm (blue) in HEK293 cell free culture (AID 720681). In a few lines:
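Test compounds were pinned into cell-free culture medium (DMEM with 10% FBS) and fluorescence was read directly at Ex/Em 405/460 nm. Signals were expressed as fluorescence equivalents of triamterene, with DMSO vehicle as control.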

Assay [12] can be described thus: qHTS assay to test for compound auto fluorescence at 535 nm (green) in HEK293 cell free culture (AID 720682). In a few lines:
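No cells present: wells hold DMEM supplemented with 10% FBS, into which compound or vehicle is pinned. Green emission is then recorded (485 nm excitation, 535 nm emission) and scaled to fluorescein.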

Assay [13] can be described thus: qHTS assay to test for compound auto fluorescence at 590 nm (red) in HEK293 cell free culture (AID 720683). In a few lines: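 Tox21 10K library compounds were pinned into cell-free DMEM with 10% FBS and fluorescence was read at excitation 540 nm. Activity is expressed as Rose Bengal sodium equivalency.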
The nature of assay [14]: qHTS assay to test for compound auto fluorescence at 590 nm (red) in HepG2 cell free culture (AID 720684). In a few lines: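 Red fluorescence (540 nm excitation, 590 nm emission) was measured after compound transfer into cell-free MEM supplemented with 10% FBS. Values are equivalencies against Rose Bengal sodium.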
A short description of assay [15]: qHTS assay to test for compound auto fluorescence at 460 nm (blue) in HepG2 cell free culture (AID 720685). In a few lines:
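Compound (23 nL) or DMSO pinned into cell-free MEM with 10% FBS; blue fluorescence read at 405/460 nm excitation/emission, expressed as auto-fluorescence equivalency to triamterene.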

Assay [16] is described as follows: qHTS assay to test for compound auto fluorescence at 535 nm (green) in HepG2 cell free culture (AID 720686).
Assay [17] is described as follows: qHTS assay to test for compound auto fluorescence at 460 nm (blue) in HepG2 cells (AID 720687). In a few lines:
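Cells (2,000/well in MEM with 10% FBS) attached overnight at 37 C, then were exposed to compound or DMSO for 1 hr at 37 C, 5% CO2. Fluorescence read at Ex/Em 405/460 nm, expressed as triamterene-equivalent signal.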

Assay [18] deals with Glucocorticoid receptor (Homo sapiens) (UniProt P04150). As to the kind of experiment: qHTS assay to identify small molecule antagonists of the glucocorticoid receptor (GR) signaling pathway (AID 720692; active = well fitted inhibition curve with a large enough effect in the signal ratio in the repeat runs, not every such curve was filed as active; the % refers to the signal ratio; also: potency is read from the fitted curve at half-maximal effect). In a few lines:
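Cells plated, rested 4 h at 37 C/5% CO2; compounds in DMSO pin-transferred; dexamethasone added to 5 nM final; 18 h at 37 C; B/G FRET substrate added, 2 h room temperature; fluorescence measured.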

Assay [19] has the same target. Kind of assay: qHTS assay to identify small molecule agonists of the glucocorticoid receptor (GR) signaling pathway (AID 720691; active = well fitted activation curve with a large enough effect in the signal ratio in the repeat runs, not every such curve was filed as active; the % refers to the signal ratio). As to conditions: GR-bla HeLa, beta-lactamase reporter ratio, 18 h; activation: at 62.4 µM (top of the series). In a few lines: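 Agonist mode in a HeLa line carrying a GRE-controlled beta-lactamase reporter. Compounds act for 18 h at 37 C before a 2 h room-temperature FRET substrate step and fluorescence reading.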

Assay [20] can be described thus: qHTS assay for small molecule agonists of the p53 signaling pathway - cell viability (AID 651633; calls by dose curve; also: potency is read from the fitted curve at half-maximal effect; nearly all actives have a fitted effect of over 30% in size). In a few lines:
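p53RE-bla cells, seeded at 4,000 per well and rested 5 h at 37 C/5% CO2, received compounds in DMSO for 16 h at 37 C. CellTiter-Glo was then added, and luminescence was read after 30 min at room temperature to gauge cytotoxicity.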

Chain of Glucocorticoid receptor (Homo sapiens) (P04150 whole entry, looked up): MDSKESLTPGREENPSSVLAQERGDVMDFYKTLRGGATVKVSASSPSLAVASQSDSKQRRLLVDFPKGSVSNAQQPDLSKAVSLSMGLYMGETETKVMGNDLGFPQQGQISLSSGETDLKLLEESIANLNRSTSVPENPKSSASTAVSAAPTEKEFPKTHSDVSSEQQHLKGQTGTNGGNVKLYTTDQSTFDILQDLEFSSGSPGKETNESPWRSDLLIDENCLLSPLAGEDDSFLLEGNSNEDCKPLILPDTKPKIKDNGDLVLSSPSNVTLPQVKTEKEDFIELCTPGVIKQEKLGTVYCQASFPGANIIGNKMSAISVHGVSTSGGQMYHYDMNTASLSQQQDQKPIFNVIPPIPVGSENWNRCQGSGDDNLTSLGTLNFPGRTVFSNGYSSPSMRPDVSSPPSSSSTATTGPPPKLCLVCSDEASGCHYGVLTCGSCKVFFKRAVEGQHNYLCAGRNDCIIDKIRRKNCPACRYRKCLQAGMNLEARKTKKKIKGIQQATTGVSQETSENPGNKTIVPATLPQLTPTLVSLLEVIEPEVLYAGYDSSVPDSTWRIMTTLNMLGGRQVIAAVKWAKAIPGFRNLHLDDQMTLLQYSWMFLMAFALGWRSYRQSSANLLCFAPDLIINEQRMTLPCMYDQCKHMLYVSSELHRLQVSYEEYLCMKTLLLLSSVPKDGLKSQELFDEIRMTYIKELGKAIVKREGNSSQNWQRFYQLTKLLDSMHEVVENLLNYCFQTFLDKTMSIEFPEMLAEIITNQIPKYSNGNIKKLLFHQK

Take `CCCCCCCC/C=C\CCCCCCCC(=O)OCCOC(=O)CCCCCCC/C=C\CCCCCCCC`: the Potency result in assay [1], in assay [2], in [3], in assay [4], in [6] and in assay [7] was “inactive” each time. Besides, the Potency result in [8], in assay [9], in assay [10], in assay [11], in assay [12] and in assay [13] was “inactive” throughout. Moreover, the Potency entry in assay [14], in assay [15], in assay [16] and in assay [17] was “inactive” each time. Besides, the Potency in assay [5] was 79.8 µM (active).
Turning to `CCCCCCOc1ccc(O)cc1`, the Potency in [1] was 24.3 µM (active); in assay [5] it was 12.2 µM (active). Further, the Potency entry in [3], in [6], in assay [7], in assay [8], in assay [10] and in assay [11] was “inactive” each time. Further, the Potency result in assay [12], in assay [13], in [14], in assay [15], in [16] and in [17] was “inactive” in each case.
On to `CCCCCCCCCCOCC(O)CN` (centres undefined), for which the Potency is 33.5 µM (active) in [1] and 26.8 µM (active) in assay [18]. In addition, the Potency entry in assay [2], in assay [4], in [6], in assay [7], in assay [8] and in [10] was “inactive” in each case. The Potency entry in [11], in assay [12], in assay [13], in assay [14], in [15] and in assay [16] was “inactive” throughout. Also, the Potency entry in [17] is “inactive”.
Turning to `CN(C)CCCN1c2ccccc2Sc2ccc(C(F)(F)F)cc21`, the Potency in assay [1] is 11.9 µM (active). Moreover, the Potency entry in [2], in [6], in assay [7], in assay [8], in [9] and in assay [10] was “inactive” each time. The Potency entry in assay [11], in assay [12], in [13], in [14], in assay [15] and in assay [16] was “inactive” in each case. The Potency result in [17] and in assay [19] was “inactive” throughout.
As to `S=P(N1CC1)(N1CC1)N1CC1`, the Potency in [1] was 14.4 µM (active). For the same compound, the Potency result in assay [2], in assay [3], in assay [5], in assay [6], in [7] and in [8] was “inactive” each time. Further, the Potency result in assay [9], in assay [10], in assay [11], in assay [12], in assay [13] and in assay [14] was “inactive” each time. Besides, the Potency result in assay [15], in [16], in assay [17], in [19] and in assay [18] was “inactive” throughout.
With `C=CC(=C)CCC=C(C)C`, the Potency entry in assay [1], in assay [2], in assay [3], in [4], in assay [6] and in [7] was “inactive” throughout. Moreover, the Potency result in assay [8], in assay [9], in assay [10], in assay [11], in assay [12] and in assay [13] was “inactive” in each case. Moreover, the Potency result in [14], in [15], in [16], in assay [17] and in assay [18] was “inactive” in each case.
Regarding `Clc1ccc(C(c2ccccc2Cl)C(Cl)Cl)cc1` (centres undefined), the Potency in assay [1] was 68.6 µM (active); in assay [20], 23.7 µM (active); in [5], 13.3 µM (active) and 27.3 µM (active); in [18], 10.7 µM (active) and 27.5 µM (active). Besides, the Potency result in assay [3], in assay [4], in assay [7], in [8], in [9] and in assay [10] was “inactive” each time. Besides, the Potency entry in [11], in assay [12], in [13], in assay [14], in [15] and in assay [16] was “inactive” throughout. The Potency entry in assay [17] is “inactive”.
Take `CCOC(=O)C1=C(C)NC(C)=C(C(=O)OCC)C1c1ccccc1/C=C/C(=O)OC(C)(C)C`: the Potency in assay [1] is 29.8 µM (active); in assay [20], 29.8 µM (active); in assay [5] it was 10.6 µM (active). Also, the Potency result in assay [2], in [6], in assay [7], in assay [8], in [9] and in assay [10] was “inactive” each time. In addition, the Potency result in assay [11], in assay [12], in assay [13], in assay [14], in assay [15] and in assay [16] was “inactive” in each case. The Potency entry in assay [17] was “inactive”.
